Measurements published in PubChem BioAssay (Tox21).
Results filed as inconclusive are left out. A call without a number means that no potency is given here. The source made the active and inactive calls. Calls follow the shape of the dose curve; as a rule, active = well fitted curve in the direction sought with a large enough effect in the repeat runs; inconclusive = weak or mixed curves; inactive = no such curve, though single readings can be large; an effect the other way counts as inactive or inconclusive.

Tests used:
[1] = biological target: Cytochrome P450 2D6 (Homo sapiens) (UniProt P10635); experiment: Cytochrome P450 Family 2 Subfamily D Member 6 (CYP2D6) small molecule antagonists: luciferase reporter qHTS assay (AID 1671196); also: nearly all actives have a fitted effect of over 50% in size; also: potency is read from the fitted curve at half-maximal effect
Chain of Cytochrome P450 2D6 (Homo sapiens) (P10635 whole entry, looked up): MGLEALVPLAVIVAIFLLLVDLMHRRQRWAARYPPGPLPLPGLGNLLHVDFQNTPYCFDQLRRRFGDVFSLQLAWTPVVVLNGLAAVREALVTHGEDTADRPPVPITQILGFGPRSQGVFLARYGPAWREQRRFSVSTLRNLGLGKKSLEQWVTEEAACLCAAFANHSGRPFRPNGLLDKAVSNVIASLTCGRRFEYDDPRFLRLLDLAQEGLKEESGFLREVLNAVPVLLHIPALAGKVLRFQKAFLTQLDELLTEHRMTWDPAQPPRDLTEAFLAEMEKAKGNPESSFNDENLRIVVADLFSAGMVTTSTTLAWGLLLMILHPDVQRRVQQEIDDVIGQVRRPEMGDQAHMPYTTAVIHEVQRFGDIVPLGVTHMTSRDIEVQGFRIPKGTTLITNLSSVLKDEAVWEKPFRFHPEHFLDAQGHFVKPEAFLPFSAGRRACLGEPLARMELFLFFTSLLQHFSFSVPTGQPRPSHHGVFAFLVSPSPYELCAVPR
In short: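 Inhibition of CYP2D6 was gauged by loss of luminescence, since light produced tracks the luciferin generated from a proluciferin substrate. A 10 min room-temperature preincubation preceded 1 h NADPH-supported turnover.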

[2] = biological target: Cytochrome P450 2C19 (Homo sapiens) (UniProt P33261); experiment: Cytochrome P450 Family 2 Subfamily C Member 19 (CYP2C19) small molecule antagonists: luciferase reporter qHTS assay (AID 1671197); also: nearly all actives have a fitted effect of over 65% in size; also: potency is read from the fitted curve at half-maximal effect
Chain of Cytochrome P450 2C19 (Homo sapiens) (P33261 whole entry, looked up): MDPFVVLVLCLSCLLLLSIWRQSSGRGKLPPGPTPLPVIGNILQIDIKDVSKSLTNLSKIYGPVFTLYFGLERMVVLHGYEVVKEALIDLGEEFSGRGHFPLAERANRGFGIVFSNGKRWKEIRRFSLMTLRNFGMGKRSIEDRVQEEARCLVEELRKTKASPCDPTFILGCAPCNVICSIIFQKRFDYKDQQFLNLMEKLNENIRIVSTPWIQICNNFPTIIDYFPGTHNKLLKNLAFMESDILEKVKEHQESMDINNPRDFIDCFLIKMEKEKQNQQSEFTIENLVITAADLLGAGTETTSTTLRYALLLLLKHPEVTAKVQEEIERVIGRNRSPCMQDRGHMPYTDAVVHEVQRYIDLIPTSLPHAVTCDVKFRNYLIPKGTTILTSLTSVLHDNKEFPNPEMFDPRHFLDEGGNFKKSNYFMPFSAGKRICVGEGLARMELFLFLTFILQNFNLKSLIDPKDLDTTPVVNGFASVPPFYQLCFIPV
In short: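 Relative luminescence units recorded 20 min after the detection reagent stopped a 1 h, 37C CYP2C19 reaction on proluciferin substrate, which was started by NADPH regeneration following 10 min room-temperature compound preincubation; ketoconazole positive control.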

[3] = biological target: Voltage-gated inwardly rectifying potassium channel KCNH2 (Homo sapiens) (UniProt Q12809); experiment: Human Ether-a-go-go-Related Gene (hERG) channel small molecule antagonists: fluorescence cell-based qHTS assay (AID 1671200);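 also: hERG-expressing U2OS cells given a thallium stimulus after FluxOR II dye loading; series mostly up to about 77 µM; nearly all actives have a fitted effect of over 50% in size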
Chain of Voltage-gated inwardly rectifying potassium channel KCNH2 (Homo sapiens) (Q12809 whole entry, looked up): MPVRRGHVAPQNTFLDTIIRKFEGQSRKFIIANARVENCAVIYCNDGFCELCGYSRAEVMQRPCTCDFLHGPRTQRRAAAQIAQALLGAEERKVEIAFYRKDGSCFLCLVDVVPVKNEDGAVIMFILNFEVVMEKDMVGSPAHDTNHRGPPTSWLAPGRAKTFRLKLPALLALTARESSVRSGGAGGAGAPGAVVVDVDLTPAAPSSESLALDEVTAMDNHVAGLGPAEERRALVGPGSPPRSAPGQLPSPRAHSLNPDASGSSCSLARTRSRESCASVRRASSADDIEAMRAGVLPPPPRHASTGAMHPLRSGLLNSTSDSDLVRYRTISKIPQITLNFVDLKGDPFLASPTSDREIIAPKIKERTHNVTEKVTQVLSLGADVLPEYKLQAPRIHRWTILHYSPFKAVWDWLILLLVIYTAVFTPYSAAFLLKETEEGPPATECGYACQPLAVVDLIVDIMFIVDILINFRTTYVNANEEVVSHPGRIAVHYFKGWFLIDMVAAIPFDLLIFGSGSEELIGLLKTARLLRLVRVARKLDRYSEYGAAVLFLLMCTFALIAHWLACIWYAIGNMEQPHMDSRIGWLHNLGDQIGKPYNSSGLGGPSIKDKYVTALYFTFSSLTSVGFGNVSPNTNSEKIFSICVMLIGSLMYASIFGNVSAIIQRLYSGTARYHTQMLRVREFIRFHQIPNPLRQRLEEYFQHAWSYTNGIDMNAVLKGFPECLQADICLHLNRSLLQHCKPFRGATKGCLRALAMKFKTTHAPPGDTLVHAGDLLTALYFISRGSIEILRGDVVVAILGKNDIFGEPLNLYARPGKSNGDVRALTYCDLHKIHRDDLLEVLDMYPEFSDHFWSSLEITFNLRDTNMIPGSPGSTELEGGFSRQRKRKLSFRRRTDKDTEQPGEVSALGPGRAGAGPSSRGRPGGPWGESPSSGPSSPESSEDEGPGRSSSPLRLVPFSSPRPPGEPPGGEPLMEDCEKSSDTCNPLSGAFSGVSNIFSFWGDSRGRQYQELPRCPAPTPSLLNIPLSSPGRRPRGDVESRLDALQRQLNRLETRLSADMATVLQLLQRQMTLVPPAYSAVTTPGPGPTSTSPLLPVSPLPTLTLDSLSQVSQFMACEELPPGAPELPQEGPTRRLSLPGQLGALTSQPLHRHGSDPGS
In short: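 Cell line hERG-U2OS; dye FluxOR II, 1 h RT dark; Tl+ stimulus; ex 480/em 540 nm, read each second for 2 min.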

[4] = biological target: Cytochrome P450 3A4 (Homo sapiens) (UniProt P08684); experiment: Cytochrome P450 Family 3 Subfamily A Member 4 (CYP3A4) small molecule antagonists: luciferase reporter qHTS assay (AID 1671201); also: nearly all actives have a fitted effect of over 50% in size; also: potency is read from the fitted curve at half-maximal effect
Chain of Cytochrome P450 3A4 (Homo sapiens) (P08684 whole entry, looked up): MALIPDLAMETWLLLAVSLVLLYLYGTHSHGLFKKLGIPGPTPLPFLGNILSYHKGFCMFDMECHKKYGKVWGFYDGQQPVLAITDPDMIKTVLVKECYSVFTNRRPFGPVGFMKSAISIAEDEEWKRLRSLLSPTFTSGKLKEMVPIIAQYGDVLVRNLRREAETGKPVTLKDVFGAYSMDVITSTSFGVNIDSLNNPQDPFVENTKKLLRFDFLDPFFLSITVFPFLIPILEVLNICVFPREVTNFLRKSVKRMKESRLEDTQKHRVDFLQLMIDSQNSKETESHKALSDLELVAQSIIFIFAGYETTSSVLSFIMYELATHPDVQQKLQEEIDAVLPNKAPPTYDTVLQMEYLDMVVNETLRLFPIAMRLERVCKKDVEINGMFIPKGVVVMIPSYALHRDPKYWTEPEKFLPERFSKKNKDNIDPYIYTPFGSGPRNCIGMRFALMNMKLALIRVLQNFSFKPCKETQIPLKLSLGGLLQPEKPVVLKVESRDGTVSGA
In short: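 Room-temperature assay throughout: 10 min compound–enzyme/substrate preincubation, 1 h reaction after NADPH regeneration solution, 20 min detection. Luciferin formed from proluciferin substrate is quantified by luminescence.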

[5] = biological target: Cytochrome P450 1A2 (Homo sapiens) (UniProt P05177); experiment: Cytochrome P450 Family 1 Subfamily A Member 2 (CYP1A2) small molecule antagonists: luciferase reporter qHTS assay (AID 1671199); also: nearly all actives have a fitted effect of over 50% in size; also: potency is read from the fitted curve at half-maximal effect
Chain of Cytochrome P450 1A2 (Homo sapiens) (P05177 whole entry, looked up): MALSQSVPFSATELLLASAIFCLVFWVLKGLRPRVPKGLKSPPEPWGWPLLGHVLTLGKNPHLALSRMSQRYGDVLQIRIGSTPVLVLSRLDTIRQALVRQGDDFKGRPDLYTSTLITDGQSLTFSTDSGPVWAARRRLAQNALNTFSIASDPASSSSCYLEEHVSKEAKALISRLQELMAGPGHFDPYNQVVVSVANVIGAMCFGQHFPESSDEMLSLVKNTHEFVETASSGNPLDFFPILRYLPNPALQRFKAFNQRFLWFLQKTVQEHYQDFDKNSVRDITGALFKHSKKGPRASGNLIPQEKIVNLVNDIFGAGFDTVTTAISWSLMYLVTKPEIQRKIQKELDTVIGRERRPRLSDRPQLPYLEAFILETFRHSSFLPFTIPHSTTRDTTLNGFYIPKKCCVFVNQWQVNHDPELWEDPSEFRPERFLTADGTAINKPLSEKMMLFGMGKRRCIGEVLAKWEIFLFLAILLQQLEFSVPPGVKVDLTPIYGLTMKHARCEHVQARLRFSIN
In short: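 Signal from luciferin formed by CYP1A2 from a proluciferin substrate is read as luminescence, expressed in relative luminescence units. Compounds sit with enzyme 10 min, NADPH-driven reaction runs 1 h, all at room temperature.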

[6] = biological target: Cytochrome P450 2C9 (Homo sapiens) (UniProt P11712); experiment: Cytochrome P450 Family 2 Subfamily C Member 9 (CYP2C9) small molecule antagonists: luciferase reporter qHTS assay (AID 1671198); also: nearly all actives have a fitted effect of over 50% in size; also: potency is read from the fitted curve at half-maximal effect
Chain of Cytochrome P450 2C9 (Homo sapiens) (P11712 whole entry, looked up): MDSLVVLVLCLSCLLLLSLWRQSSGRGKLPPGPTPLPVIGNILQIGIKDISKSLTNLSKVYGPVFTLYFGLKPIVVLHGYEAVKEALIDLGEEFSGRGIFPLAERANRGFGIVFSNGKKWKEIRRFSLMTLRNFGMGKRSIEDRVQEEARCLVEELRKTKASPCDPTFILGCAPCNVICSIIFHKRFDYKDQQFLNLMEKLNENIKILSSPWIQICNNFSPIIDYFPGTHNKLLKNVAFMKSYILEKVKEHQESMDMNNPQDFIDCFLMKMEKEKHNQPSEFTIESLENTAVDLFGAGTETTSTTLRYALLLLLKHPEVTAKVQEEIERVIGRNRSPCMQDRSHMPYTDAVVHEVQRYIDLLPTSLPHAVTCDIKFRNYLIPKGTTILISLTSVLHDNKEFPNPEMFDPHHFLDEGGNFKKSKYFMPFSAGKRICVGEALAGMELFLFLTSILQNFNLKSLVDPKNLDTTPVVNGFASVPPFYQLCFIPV
In short: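 CYP2C9 activity was measured with a P450-Glo proluciferin substrate. Enzyme–substrate mix was held with compound for 10 min at room temperature, then NADPH regeneration solution was added for 1 h at 37C. Luciferin product was read as luminescence.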

SMILES: CCC[Si](OC)(OC)OC
- Potency [1]: inactive
- Potency [2]: 71 µM (active)
- Potency [3]: inactive
- Potency [4]: inactive

SMILES: NC(=O)c1ccccc1C(N)=O
- Potency [1]: 40.1 µM (active)
- Potency [2]: 40.1 µM (active)
- Potency [5]: 28.4 µM (active)
- Potency [3]: inactive
- Potency [4]: 63.5 µM (active)

SMILES: CC/C=C\CCO
- Potency [1]: inactive
- Potency [2]: inactive
- Potency [5]: inactive
- Potency [3]: inactive
- Potency [4]: inactive

SMILES: CCC(C)CCCC(C)(C)O (stereo not given)
- Potency [1]: inactive
- Potency [2]: inactive
- Potency [5]: inactive
- Potency [3]: inactive
- Potency [4]: inactive

SMILES: CC(=O)Oc1cccc2c1C(=O)c1c(OC(C)=O)cc(C(=O)O)cc1C2=O
- Potency [1]: inactive
- Potency [2]: inactive
- Potency [5]: inactive
- Potency [3]: inactive
- Potency [4]: inactive

SMILES: CCC(=O)O[C@]1(C(=O)COC)[C@@H](C)C[C@H]2[C@@H]3CCC4=CC(=O)C=C[C@]4(C)C3(F)[C@@H](O)C[C@@]21C (stereo not given in full)
- Potency [1]: 15.5 µM (active)
- Potency [2]: inactive
- Potency [5]: inactive
- Potency [3]: inactive

SMILES: Nc1cccc2c(=O)[nH][nH]c(=O)c12
- Potency [1]: 5.05 µM (active)
- Potency [2]: inactive
- Potency [6]: inactive
- Potency [4]: inactive

SMILES: Sc1nc(S)nc(S)n1
- Potency [1]: inactive
- Potency [2]: inactive
- Potency [5]: inactive
- Potency [3]: inactive
- Potency [4]: inactive

SMILES: CC(C)C[C@H](NC(=O)[C@H](Cc1ccccc1)NC(=O)c1cnccn1)B(O)O
- Potency [1]: inactive
- Potency [2]: 34.7 µM (active)
- Potency [5]: 24.5 µM (active)
- Potency [3]: inactive

SMILES: C[C@@H](O)[C@H]1C(=O)N2C(C(=O)O)=C(S[C@@H]3CN[C@H](CNS(N)(=O)=O)C3)[C@H](C)[C@H]12
- Potency [1]: inactive
- Potency [2]: 9.77 µM (active)
- Potency [6]: 15.5 µM (active)
- Potency [4]: 3.89 µM (active)

SMILES: CCC1=C(C)CN(C(=O)NCCc2ccc(S(=O)(=O)NC(=O)NC3CCC(C)CC3)cc2)C1=O (stereo not given)
- Potency [1]: inactive
- Potency [2]: inactive
- Potency [5]: inactive
- Potency [3]: inactive
- Potency [4]: inactive
